# This is a sample that favours compounds with a hit; in the whole collection about 21% have one here.
# ClpP mod: qHTS Assay for Activators of ClpP; Potency, µM (doses to about 57.5 µM), without a hit: top-dose activity change, negative = active; hit rate 1.9% among 340,000; ATP-dependent Clp protease proteolytic subunit (Bacillus subtilis (strain 168)), P80244; purified B. subtilis ClpP, FRET peptide cleavage, 20 min; AID 651965, 2013; active = well fitted falling curve with a large enough effect; inconclusive = small, poorly fitted or top-dose-only effect; inactive = no such curve, though single readings can be large or run the other way; note: potency is the fitted concentration of half-maximal effect; the source files actives as falling curves though it sought activators and does not explain the sign; nearly all actives have a fitted effect of over 65% in size
#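 FRET quenching reversal measured ClpP activation: 10 microg/mL B. subtilis ClpP at pH 8 with the FRET-FV decapeptide, read at 430 nm after 320 nm excitation. The 20-min minus 0-min signal was scaled between DMSO/no-enzyme wells and ADEP (5.8 microM final).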
# DRD3 agonist: D3 dopamine receptor (human) agonism; D3R DiscoveRx beta-arrestin cells, luminescence, 90 min; max activation, %; hit rate 0.58% among 410,000; in the data active = max activation above about 30%; note: 0% is about no effect
# Target sequence (P35462 whole entry, looked up): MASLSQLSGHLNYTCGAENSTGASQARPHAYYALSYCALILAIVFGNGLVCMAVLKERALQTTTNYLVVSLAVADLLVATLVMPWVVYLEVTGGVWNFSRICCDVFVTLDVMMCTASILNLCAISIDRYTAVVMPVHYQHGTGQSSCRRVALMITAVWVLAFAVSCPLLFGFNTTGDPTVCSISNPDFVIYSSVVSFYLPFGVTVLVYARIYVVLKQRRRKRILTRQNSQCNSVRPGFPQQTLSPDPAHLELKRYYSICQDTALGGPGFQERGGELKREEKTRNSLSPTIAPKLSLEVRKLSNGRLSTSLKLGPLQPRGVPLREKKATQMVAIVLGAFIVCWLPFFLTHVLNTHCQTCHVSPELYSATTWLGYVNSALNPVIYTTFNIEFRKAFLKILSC
#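 Cells at 1500/well, incubated overnight, then treated with pinned compounds (dopamine as control) for 90 min at 37 degrees C. DiscoveRx reagent added for 30 - 60 minutes at room temperature; luminescence read.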
# IL-1B inflam inh: blocks inflammasome-driven IL-1 beta release | THP-1 LPS/ATP IL-1B secretion, AlphaLISA, 16 h; active compounds read low | activity change, % at 57.5 µM | hit rate 4.7% among 360,000 | AID 743279; in the data active = activity change below about -50%; inconclusive = mostly about -30% to -49%; note: % is set by controls: 0 for no effect and ±100 for the full control effect
#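 Secreted IL-1B measured by AlphaLISA bead assay after 16 h compound exposure of THP-1 cells; compounds (final up to 57.5 uM) added 1 h before LPS (250 ng/mL) and ATP (1.25 mM) stimulation; lower signal means less secretion.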
# DRD3 antagonist: antagonists of human D3 dopamine receptor; P35462; D3R cells, DiscoveRx beta-arrestin luminescence, antagonist mode; active compounds read low; max response, negative = inhibition, %; hit rate 2.5% among 360,000; in the data active = max response below about -50%; inconclusive = no clear call, values can overlap the other calls; note: % is set by controls: 0 for no effect and ±100 for the full control effect
#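 Cells plated overnight at 1500 cells/well, then exposed to library compounds with dopamine controls for 90 minutes at 37 degrees C. DiscoveRx reagent added for 30–60 minutes at room temperature; luminescence read, quantitative HTS format.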
# TDP1 cell CPT: growth inhibition of DT40 Tdp1-/-;hTDP1 cells with camptothecin (screen for TDP1 inhibitors); chicken DT40 Tdp1-/-;hTDP1 cells + 20 nM CPT, ATP luminescence, 48 h; Potency, µM (top dose mostly 46.2 µM), without a hit: at the top dose activity change, negative = growth inhibition, hits mostly inhibitors; hit rate 12% among 420,000; AID 686979; note: potency is the fitted concentration of half-maximal effect; % is set by controls: 0 for no effect and ±100 for the full control effect; nearly all actives have a fitted effect of over 55% in size
#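 Cell growth measured by CellTiter-Glo luminescence after a minimum 48 h, 37 C compound exposure with 20 nM CPT in Tdp1-knockout DT40 cells stably expressing hTDP1, seeded 400/well; qHTS titration format.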
# DT40 TDP1 no CPT: qHTS for Inhibitors of human tyrosyl-DNA phosphodiesterase 1 (TDP1): qHTS in cells in absence of CPT; DT40 Tdp1-/- hTDP1 cells, no CPT, ATP luminescence, 48 h; Potency, µM (top dose mostly 46.2 µM), inactives show at the highest dose activity change, negative = growth inhibition, actives largely listed as inhibitors; hit rate 15% among 420,000; AID 686978, 2013; note: potency is the fitted concentration of half-maximal effect; % is set by controls: 0 for no effect and ±100 for the full control effect; nearly all actives have a fitted effect of over 55% in size
#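 Growth kinetics read by CellTiter-Glo luminescence after ≥48 hr at 37 °C. Cells: DT40 Tdp1-/- stably carrying human TDP1, 400 per well, compound exposure in the absence of CPT (DMSO vehicle).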
# Starred values were filed as active, the others as inactive; i = inactive; ? = inconclusive; · = no result given. Unless noted, calls come from the whole dose curve; as a rule, active = well fitted inhibition curve with a large enough effect; inconclusive = small, poorly fitted or top-dose-only effect; inactive = flat fitted curve, though single readings scatter.
SMILES,ClpP mod,DRD3 agonist,IL-1B inflam inh,DRD3 antagonist,TDP1 cell CPT,DT40 TDP1 no CPT
COc1cc(/C=C2\SC(=Nc3ccc(O)cc3)NC2=O)cc(OC)c1O,·,1,91,-23,21µM*,5.2µM*
Cc1cc(C)c2cc(C=O)c(Cl)nc2c1,4%,-6,36,?,1.2µM*,1µM*
Cc1cnn(CCC(=O)NNC(=S)Nc2ccccc2)c1,1%,0,10,?,11µM*,18µM*
COCC(=O)N1CCC(Oc2ccc(C(=O)N3CCCCC3COC)cc2)CC1 (configuration not stated),-2%,2,9,-16,-5%,15%
CCCN1CNc2c(c(=O)[nH]c(=S)n2CCCc2ccccc2)C1,-4%,·,·,·,?,13µM*
O=C(N/C(=C/c1ccco1)C(=O)N1CCOCC1)c1ccccc1Br,0%,5,i,16,12%,-4%
CN(C(=O)Nc1cnccc1C(F)(F)F)C1CCCCC1,·,5,-16,-16,-12%,2%
COc1ccc(CCN(C(=S)Nc2ccccc2)C2CC(=O)N(c3ccccc3)C2=O)cc1 (configuration not stated),4%,4,19,0,?,?
COc1ccc(-c2ccc(SCC(=O)NCc3ccc4c(c3)OCO4)nn2)cc1OC,·,4,-95*,6,?,29µM*
Cc1ccc2c(c1)N(Cc1ccccc1)C(=O)C(C)O2 (configuration not stated),2%,1,61,10,-23%,-27%
Cc1ccc(-c2csc(NC(=O)c3ccc4c(=O)n5c(nc4c3)CCCCC5)n2)cc1,-8%,7,0,-5,10µM*,13µM*
CC(=O)N=C1SC2CS(=O)(=O)CC2N1c1c(Cl)cccc1Cl (configuration not stated),32µM*,-5,0,4,7%,?
O=C(O)c1ccc2c(c1)OCCOCCOCCOCCOCCO2,-1%,-1,18,6,5%,1%
CCC1CCCCN1CCCNC(=O)c1cc2c(=O)n(CC)c3ccccc3c2s1 (configuration not stated),-29%,-15,·,·,?,?
O=C(O)CCSc1nc2ccccc2n1CCOc1ccccc1,1%,-2,18,-15,-17%,1%
Cc1ccc(OCC(=O)Nc2ccc(S(=O)(=O)Nc3cc(C)on3)cc2)c(Br)c1,0%,-20,·,·,-8%,-23%
Cc1cccc(NC(=O)CSc2nc(-c3ccco3)nc3cc(=O)[nH]n23)c1,-1%,7,·,·,-23%,-24%
CCN(CC)CCCNC(=O)CSc1c2c(nc3cc(Cl)ccc13)CCCC2,0%,-9,0,-9,8.2µM*,5.8µM*
COCCCNC(=O)CCCn1c(SCC(=O)c2ccc(Br)cc2)nc2c(sc3ccccc32)c1=O,-8%,-12,·,·,?,?
Cc1cccc(-c2noc(CN(C(=O)COc3ccc(C(C)C)cc3)C(C)C)n2)c1,0%,4,·,·,?,16µM*
COc1ccc(NS(=O)(=O)c2cccc(C(=O)NCc3ccccn3)c2)cc1,-20%,3,26,-3,-23%,-13%
CCN1C(=O)[C@@H]2[C@@H](c3ccc(-c4cc(C(C)=O)cs4)cc3)N3CCC[C@@]3(C(=O)OC)[C@@H]2C1=O,4%,9,5,-8,?,?
CCOc1ccc(C(C)=O)cc1CN1C(=O)c2ccccc2S1(=O)=O,1%,-16,0,-4,22%,-10%
CCOc1ccccc1CNCCN1CCOCC1,-1%,-7,-6,-13,-25%,6%

# Assay outcomes deposited in PubChem by National Center for Advancing Translational Sciences (NCATS).
